# Data reported in PubChem BioAssay (Tox21).
# The source made the active and inactive calls. Calls follow the shape of the dose curve; as a rule, active = well fitted curve in the direction sought with a large enough effect in the repeat runs; inconclusive = weak or mixed curves; inactive = flat fitted curve, though single readings scatter.
# Assay: qHTS assay to test for compound auto fluorescence at 590 nm (red) in HEK293 cells (AID 720679)
# Details: red autofluorescence 540/590 nm; series mostly up to 91.3 µM; fluorescence, % of fluorescent control: at the top concentration
# How it was run: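 Intensity at 540nm excitation and 590nm emission is reported as Rose Bengal sodium-equivalent autofluorescence. Measurements followed overnight exposure (37C, 5% CO2) of HEK293 cells, 2,000 per well, to 23 nL compound.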
# % is scaled to controls: 0 for no effect and ±100 for the full control effect.
Structure (SMILES),"fluorescence, % of fluorescent control",outcome
CCc1ccc(C)cc1,-0.115% (inactive),–
Cc1ccc(Cl)cc1N,0.389% [at 95.7 µM] (inactive),–
Cc1ccc(NC(=O)N(C)C)cc1NC(=O)N(C)C,-0.0296% (inactive),–
CC(C)(C)S,-0.576% [at 95.7 µM] (inactive),–
O=P(O)(O)Oc1ccccc1,-0.051% (inactive),–
CCO[Si](C)(CCCOCC1CO1)OCC (centres undefined),-0.0215% (inactive),–
CNS(=O)(=O)c1cc(C(=O)N2CCC(CCN3C4CCC3CC(n3c(C)nc5ccccc53)C4)(c3cccc(F)c3)CC2)c(Cl)cc1F (centres undefined),-0.105% (inactive),–
Cc1c[nH]c2ccccc12,0.306% [at 46 µM] (inactive),–
O=C1OC[C@H](Cc2cccc(O)c2)[C@H]1Cc1cccc(O)c1,-0.109% [at 46 µM] (inactive),–
Nc1nc(-c2ccc([N+](=O)[O-])cc2)cs1,-0.201% (inactive),–
CC(C)COC(=O)COc1cc(Cl)c(Cl)cc1Cl,0.12% (inactive),–
Cc1ccc(N(CCO)CCO)cc1,-0.0125% (inactive),–
Nc1nc2ccc(OC(F)(F)F)cc2s1,-0.0133% [at 46 µM] (inactive),–
C[C@@H]1C[C@H]2[C@@H]3CCC4=CC(=O)C=C[C@]4(C)[C@@]3(F)[C@@H](O)C[C@]2(C)[C@@]1(O)C(=O)COP(=O)(O)O,–,inactive
COC(=O)c1sccc1S(N)(=O)=O,0.0792% (inactive),–
COC(=O)CC(C(C)=O)C(=O)OC (centres undefined),-0.119% (inactive),–
Cc1c(C2(c3cc(Br)c(O)c(Br)c3C)OS(=O)(=O)c3ccccc32)cc(Br)c(O)c1Br,-0.248% (inactive),–

Structure (SMILES),"fluorescence, % of fluorescent control",outcome
SCCc1cnccn1,0.0873% (inactive),–
CN(C)CC/C=C1\c2ccccc2Sc2ccc(Cl)cc21,-0.647% [at 46 µM] (inactive),–
CC(=O)OCC(C)C,0.0317% (inactive),–
O=[N+]([O-])C1(Br)COCOC1,-0.0794% (inactive),–
CSSc1ccoc1C,-0.174% (inactive),–
CCOC(=O)C(C)O (centres undefined),-0.0603% [at 95.7 µM] (inactive),–
O=C(O)CCC(=O)c1ccc(-c2ccccc2)cc1,-0.0888% [at 18.6 µM] (inactive),–
CNc1c2c(nn1C)CCCC2,-0.05% [at 46 µM] (inactive),–
CCN(Cc1cccc(S(=O)(=O)O)c1)c1ccc(C(=C2C=CC(=[N+](CC)Cc3cccc(S(=O)(=O)O)c3)C=C2)c2ccccc2S(=O)(=O)[O-])cc1,0.171% (inactive),–
Nc1ccn([C@H]2CS[C@@H](CO)O2)c(=O)n1,–,inactive
C=CC(=O)O,–,inactive
Cc1ccc2nc(N)[nH]c(=O)c2c1Sc1ccncc1,0.824% [at 46 µM] (inactive),–
CCCCCCCC(=O)OCCCCCC,0.279% (inactive),–
C[C@@H]1[C@H](O)[C@@H](C)/C=C/C=C\C=C\C=C\C=C\C=C\C=C\[C@H](O[C@@H]2O[C@H](C)[C@@H](O)[C@H](N)[C@@H]2O)C[C@@H]2O[C@](O)(C[C@@H](O)C[C@@H](O)[C@H](O)CC[C@@H](O)C[C@@H](O)CC(=O)O[C@H]1C)C[C@H](O)[C@H]2C(=O)O (stereo in doubt),–,inactive
COc1ccc(-n2nc(C(F)F)cc2-c2ccc(S(C)=O)cc2)cc1 (centres undefined),-0.592% (inactive),–
CCN(CC)CCOC(=O)C(c1ccccc1)c1ccccc1,-0.167% [at 46 µM] (inactive),–
O=c1[nH]c2cc(C(F)(F)F)c(N3CCOCC3)cc2n(CP(=O)(O)O)c1=O,-0.0491% [at 46 µM] (inactive),–
